Test results from the supplement of paper PMC4840960.
Structures can show the parent of a compound that is named as a salt. Values without a mark were called inactive.

The molecules below were run on E18 rat cortical neuron-glia co-culture (assay: myelination (MBP fiber length per Olig2+ nucleus), % of 1 µM DAPT response (DMSO = 0) (% of DAPT); higher = more myelination, active = 50 or more). Settings: 1 µM; treatment time: 8 days (DIV5-DIV13).
Summary of the method: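 The myelination value was the continuous straight MBP fiber length per Olig2+ nucleus, scaled between 0.1 % DMSO (0) and a 1 µM positive control (100). It was measured in primary E18 rat cortical co-cultures treated with library compounds at 1 or 5 µM in myelination medium from DIV5 through DIV13. Cells were fixed in 4 % paraformaldehyde and stained for MBP, Olig2 and DAPI, and four 10X fields per well were imaged in duplicate wells.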

Row | Compound | myelination
1 | COc1cc2c(cc1OC)[C@@]13CCN4CC5=CCO[C@H]6CC(=O)N2[C@H]1[C@H]6[C@H]5C[C@H]43 [Brucine] | -6.05
2 | CC(NC(C)(C)C)C(=O)c1cccc(Cl)c1 (configuration not stated) [Bupropion] | -29.5
3 | C[C@]12CC[C@H](O)CC1=CC[C@@H]1[C@@H]2CC[C@]2(C)C(=O)CC[C@@H]12 [Dehydroepiandrosterone] | 18.9
4 | CC(C)(O)[C@@H]1[C@H]2OC(=O)[C@@H]1[C@]1(O)C[C@H]3O[C@]34C(=O)O[C@H]2[C@]14C [Picrotin] | -12.7
5 | Oc1cc2c(cc1O)[C@H]1c3ccccc3CN[C@@H]1CC2 (racemic) [Dihydrexidine] | -4.93
6 | CC[C@@H]1C=CC=CC[C@H](C)[C@@H](O)[C@@H](C)C(=O)[C@H](C)[C@@H](O)[C@H](C)C(=O)[C@H](C)[C@@H](O)[C@H](C)C=CC(=O)O[C@H]2[C@@H](C)[C@@H](CC1)O[C@@]1(CC[C@@H](C)[C@@H](C[C@H](C)O)O1)[C@@H]2C [Oligomycin C] | -6.58
7 | FC(F)(F)c1cccc(N2CCNCC2)c1 [1-(3-trifluoromethylphenyl)piperazine hydrochloride (TFMPP)] | -32.2
8 | NC(=O)OCCCc1ccccc1 [Phenprobamate] | -14.2
9 | C[C@]12CCC(=O)C[C@@H]1CC[C@@H]1[C@@H]2CC[C@@]2(C)[C@H]1CC[C@]2(C)O [Mestanolone] | -21.8
10 | CS(=O)(=O)Nc1ccc(Cc2noc(-c3ccc4[nH]cc(CCN)c4c3)n2)cc1 | -19.6
11 | CCCN1C[C@H](CSC)C[C@@H]2c3cccc4[nH]cc(c34)C[C@H]21 [Pergolide] | -19.3
12 | C[N+]1(CCC(C(N)=O)(c2ccccc2)c2ccccc2)CCCCC1 [Fenpiverinium] | 4.83
13 | C[C@]12CC[C@H]3[C@@H](CCC4=CC(=O)CC[C@@]43C)[C@@H]1CC[C@@H]2O [Testosterone] | -4.77
14 | CN1CCN(C(=O)O[C@H]2c3nccnc3C(=O)N2c2ccc(Cl)cn2)CC1 [Eszopiclone] | -5.43
15 | C=C1C[C@@H]2[C@H](CC[C@]3(C)C(=O)CC[C@@H]23)[C@@]2(C)C=CC(=O)C=C12 [Exemestane] | -11.3
16 | C[C@]12CC[C@H]3[C@@H](CCC4=CC(=O)CC[C@@H]43)[C@@H]1CC[C@@H]2O [Nandrolone] | -3.41
17 | CCC1(c2ccc(N)cc2)CCC(=O)NC1=O (configuration not stated) [Aminoglutethimide] | -5.42
18 | O=C(O)C(Cl)Cl [Dichloroacetic Acid] | -10.2
19 | C=CCN1CC[C@]23c4c5ccc(O)c4O[C@H]2C(=O)CC[C@@]3(O)[C@H]1C5 [Naloxone] | -7.1
20 | CC(O)(CS(=O)(=O)c1ccc(F)cc1)C(=O)Nc1ccc(C#N)c(C(F)(F)F)c1 (configuration not stated) [Bicalutamide] | -28
21 | O=C1Nc2ccc(Cl)cc2C(c2ccccc2Cl)=NC1O (configuration not stated) [Lorazepam] | -14.7
22 | COc1cc(N)c(Cl)cc1C(=O)NC1CN2CCC1CC2 (configuration not stated) [Zacopride] | -11.9
23 | CN1[C@@H]2CC[C@H]1C[C@@H](OC(=O)[C@H](CO)c1ccccc1)C2 [Hyoscyamine] | -15.1
24 | CCCCC/C=C\C/C=C\C/C=C\C/C=C\CCCC(=O)Nc1ccc(O)cc1 | -0.524
25 | COc1ccc2[nH]cc(C3=CCNCC3)c2c1 | -14.7
26 | c1ccc(Cn2ccnc2)cc1 [1-Benzylimidazole] | -11.8
27 | Oc1ccc2c3c1O[C@H]1c4[nH]c5ccccc5c4C[C@@]4(O)[C@@H](C2)N(CC2CC2)CC[C@]314 [Naltrindole] | -32.5
